The record followed here is PubChem BioAssay (EPA / NIEHS).

Active and inactive are the calls of the source. The calls were made as follows: active = hit-call score of the fitted dose curve at least 0.9, where 1 is the maximum; inactive = score below 0.9.

Transcription factor E2F1 (Homo sapiens), sequence (Q01094 whole entry, looked up): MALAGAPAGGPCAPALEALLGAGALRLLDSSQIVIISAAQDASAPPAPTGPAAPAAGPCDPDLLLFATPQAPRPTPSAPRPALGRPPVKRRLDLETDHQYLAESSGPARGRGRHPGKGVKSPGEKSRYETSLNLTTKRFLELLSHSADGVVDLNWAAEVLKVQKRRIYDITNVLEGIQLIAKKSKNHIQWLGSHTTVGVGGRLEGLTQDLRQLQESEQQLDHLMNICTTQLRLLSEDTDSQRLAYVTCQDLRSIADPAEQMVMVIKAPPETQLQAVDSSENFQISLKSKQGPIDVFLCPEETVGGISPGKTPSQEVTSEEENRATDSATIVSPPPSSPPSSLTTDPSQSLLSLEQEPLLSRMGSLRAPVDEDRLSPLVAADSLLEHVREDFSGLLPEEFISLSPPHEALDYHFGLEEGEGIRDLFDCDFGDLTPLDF

In this test the target is Transcription factor E2F1 (Homo sapiens) (UniProt Q01094). The experiment in a line: ATG_E2F_CIS: Attagene CIS-FACTORIAL HepG2 Assay for human E2F Transcription Factor 1 (AID 2282935). Conditions: HepG2 Attagene cis-reporter, E2F reporter RNA transcripts; actives raise or lower the signal. The method, then:
ATG_CIS is a cell-based, multiplexed-readout assay that uses HepG2, a human liver cell line, with measurements taken at 24 hours after chemical dosing in a 24-well plate.ATG_E2F_CIS is one of 52 assay component(s) measured or calculated from the ATG_CIS assay. It is designed to make measurements of mRNA induction, a form of inducible reporter, as detected with fluorescence intensity signals by Reverse transcription polymerase chain reaction (RT-PCR) and Capillary electrophoresis technology.Data from the assay component ATG_E2F_CIS was analyzed into 1 assay endpoint. This assay endpoint, ATG_E2F_CIS, was analyzed with bidirectional fitting relative to DMSO as the negative control and baseline of activity. Using a type of inducible reporter, measures of mRNA for gain or loss-of-signal activity can be used to understand the reporter gene at the transcription factor-level as they relate to the gene E2F1. Furthermore, this assay endpoint can be referred to as a primary readout, because this assay has produced multiple assay endpoints where this one serves a reporter gene function. To generalize the intended target to other relatable targets, this assay endpoint is annotated to the dna binding intended target family, where the subfamily is E2F transcription factor.
Human liver HepG2 cells are transiently transfected with multiple reporter transcription units (MRTUs) in 6-well plates using FuGene 6 reagent (Roche; 3 ml FuGene/1 mg DNA). The MRTU constructs are regulated by a cis-regulating element (promoter). […] A major difference between the CIS and TRANS system is that in CIS activities of endogenous TFs are measured, whereas the TRANS assay evaluates changes in activities of exogenous, chimeric NR-Gal4 proteins. […] At the end of 24 hour incubation, total RNA was isolated using TriZol reagent (Invitrogen). The isolated RNA is then reverse-transcribed using oligo(dT) primer and Mo-MLV reverse transcriptase (Invitrogen) with DNAse I (Ambion) treatment for 30 min. The one-tenth of the produced cDNA was amplified by PCR using Taq DNA polymerase (Invitrogen) and two reporter sequence-specific primers. The PCR products were fluorescently labeled by primer extension with 6-arboxyfluorescein (6-FAM) 5'-labeled reporter sequence-specific primer (2 min at 95 C, 20 s at 68 C and 10 min at 72 C) and these products were digested with 5U of HpaI (New England Biolabs) for 2h at 37 C. The fragments were purified using Qiaquick PCR columns (Qiagen), analyzed on an ABI 3130xL genetic analyzer (Applied Biosystems) with peak positions identified by using a set of X-rhodamine (ROX)-labeled MapMarker1000 molecular weight standards (BioVentures). The raw capillary electrophoresis data was processed using Attagraph software (Attagene).
For the compound `CCn1cc(C(=O)O)c(=O)c2ccc(C)nc21`, the compound was called inactive.

As to `CC(C)=CCCC(C)=CC(=O)O`, the result was inactive.

As for `CC(C)N(c1ccccc1)C(C)C`, the result was inactive.

As for `CCCCOCCOC(=O)c1ccccc1C(=O)OCCOCCCC`, the call was inactive.

For the compound `CCOC(=O)C=Cc1ccccc1`, the outcome was inactive.

As for `CC(=O)Nc1cc(S(=O)(=O)O)cc2cc(S(=O)(=O)O)c(N=Nc3ccccc3)c(O)c12`, the call was inactive.

For `c1coc(CNc2ncnc3nc[nH]c23)c1`, the compound was called inactive.

Consider `CCCCCCCOC(C)=O`, for which the call was inactive.

In the case of `C=CC(C)CCCC(C)(C)O` (stereo not given), the call was inactive.

Consider `NNC(=O)OCc1ccccc1`, for which the result was inactive.

For the compound `OC[C@@H](O)[C@H](O)[C@@H](O)[C@@H](O)CO`, the result was inactive.

As for `C=C(C)CCCC(C)CCO` (stereo not given), the compound was classed as inactive.

As for `COc1ccc(N)c(C)c1`, the compound was called inactive.

For the compound `CCC(=O)OCC=Cc1ccccc1`, the call was inactive.

For `CC1=CC[C@@H](C(C)(C)O)CC1`, the outcome was inactive.

`O=C(O)c1ccccc1O`: the call was inactive.

With `CC1(C)[C@H](C=C(Cl)Cl)[C@H]1C(=O)OCc1cccc(Oc2ccccc2)c1`, the compound was called inactive.

For `FC(F)(F)c1ccc(Cl)c(Cl)c1`, the compound was called inactive.

Take `CCCCCCCCCOS(=O)(=O)O`: the result was inactive.

Regarding `CC(=O)OCC=C(C)CCC=C(C)CCC=C(C)C`, the compound was classed as inactive.

Regarding `C=CCCCCCCCCC(=O)OCC`, the compound was called inactive.

Turning to `CC(C)(CO)CO`, the compound was called inactive.

Take `CCCCCCC(C)O` (stereo not given): the outcome was inactive.

Turning to `OCCN1CCOCC1`, the compound was called inactive.

Regarding `CCCCCCCCSCc1cc(C)c(O)c(CSCCCCCCCC)c1`, the compound was called inactive.

Turning to `CC(=O)c1ccc2ccccc2c1`, the compound was called inactive.

As to `C[N+](C)(C)CCO`, the compound was called inactive.

In the case of `O=C(O)c1cccc(Cl)n1`, the call was inactive.

As for `CCCO[Si](OCCC)(OCCC)OCCC`, the AC50 (usually the midpoint of the concentration-response curve, whichever way the signal moves) is 100 µM (active).

Take `NC(N)=NC(N)=NCCc1ccccc1`: the outcome was inactive.

Take `N#CCCCC(C#N)CCC#N` (stereo not given): the compound was called inactive.

As for `O=C1OCc2ccccc21`, the compound was classed as inactive.

`CCCCOCCOCCO`: the compound was called inactive.

On to `COc1ccc2[nH]cc(CCNC(C)=O)c2c1`, for which the call was inactive.

`CCCCOCCOCCOCCO`: the compound was called inactive.

Consider `CCOc1ccc(NC(C)=O)cc1`, for which the result was inactive.

Take `O=S(=O)(O)CCCN1CCOCC1`: the result was inactive.

Turning to `CC(=O)C1=C(C)[C@@H]2C[C@@]3(C1)[C@H](C)CC[C@H]3C2(C)C`, the AC50 is 139 µM (active).

Consider `NCCN1CCNCC1`, for which the compound was called inactive.

For the compound `CC(C)N1C(=O)c2ccccc2C1=O`, the outcome was inactive.
